Measured values published in PubChem BioAssay (NCI).
About 83,000 compounds went through this panel and 20% of them were active in at least one assay; those are over-represented in the sample as a whole.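 A percent growth of 40 corresponds to 60% growth inhibition; 0 means no net growth; -100 means all cells died. Active threshold: below 10.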 The source made the active and inactive calls.

Assays:
Test in all cases: NCI-60 one-dose screen, 48 h (100 = growth as untreated, 0 = no growth, -100 = all killed)
Details in all cases: 10 µM unless noted
RPMI-8226 leukemia = test system: RPMI-8226 leukemia
OVCAR-5 ovarian = test system: OVCAR-5 ovarian
OVCAR-4 ovarian = test system: OVCAR-4 ovarian
SK-OV-3 ovarian = test system: SK-OV-3 ovarian
IGROV1 ovarian = test system: IGROV1 ovarian
OVCAR-3 ovarian = test system: OVCAR-3 ovarian
HS 578T breast = test system: HS 578T breast
NCI/ADR-RES ovarian = test system: NCI/ADR-RES ovarian
T-47D breast = test system: T-47D breast
MDA-MB-435 melanoma = test system: MDA-MB-435 melanoma
SW-620 colon = test system: SW-620 colon
MCF7 breast = test system: MCF7 breast
HCT-116 colon = test system: HCT-116 colon
HCC-2998 colon = test system: HCC-2998 colon
KM12 colon = test system: KM12 colon
OVCAR-8 ovarian = test system: OVCAR-8 ovarian
BT-549 breast = test system: BT-549 breast

Measured: growth

O=C1Nc2ccccc2/C1=C\c1cccc(/C=C2/C(=O)Nc3ccccc32)n1
inactive: OVCAR-4 ovarian 11.6% | NCI/ADR-RES ovarian 16.1%
active: RPMI-8226 leukemia -48.7% | OVCAR-5 ovarian -69.5% | SK-OV-3 ovarian -88.6% | IGROV1 ovarian -66.8% | OVCAR-3 ovarian -89.6% | HS 578T breast -39.2% | T-47D breast -51.6% | MDA-MB-435 melanoma -73.6% | SW-620 colon -75.9% | MCF7 breast -69.9% | HCT-116 colon -65.6% | HCC-2998 colon -84.1% | KM12 colon -83.1%

O=C(O)/C=C\C(=O)N1C/C(=C\c2ccccc2Cl)C(=O)/C(=C/c2ccccc2Cl)C1
active: RPMI-8226 leukemia 3.9% | OVCAR-8 ovarian 4.98% | OVCAR-5 ovarian 2.41% | IGROV1 ovarian 1.94% | OVCAR-3 ovarian -37.7% | NCI/ADR-RES ovarian 4.6% | T-47D breast 7.54% | BT-549 breast -57% | MDA-MB-435 melanoma -11.3% | SW-620 colon -50% | MCF7 breast 3.37% | HCT-116 colon -97.2% | HCC-2998 colon -91.8% | KM12 colon -71.9%
inactive: HS 578T breast 47.1%

O=C(Nc1ccc(Cl)cc1)Nc1ccc(Cl)c(Cl)c1
inactive: OVCAR-5 ovarian 23.9% | OVCAR-4 ovarian 21.8% | SK-OV-3 ovarian 20.2% | IGROV1 ovarian 21.5% | HS 578T breast 33% | BT-549 breast 43.3% | SW-620 colon 14.4%
active: RPMI-8226 leukemia -27.6% | OVCAR-3 ovarian -31% | NCI/ADR-RES ovarian -18.8% | T-47D breast -12.2% | MDA-MB-435 melanoma 7.4% | MCF7 breast -4.33% | HCT-116 colon 5.23% | KM12 colon 6.34%

CC1(c2ccccc2)NC(=O)N(CC(=O)Nc2cccc(I)c2)C1=O (centres undefined)
inactive: RPMI-8226 leukemia 74.1% | OVCAR-5 ovarian 89.7% | OVCAR-4 ovarian 90.3% | SK-OV-3 ovarian 87.5% | OVCAR-3 ovarian 90.2% | HS 578T breast 44.9% | NCI/ADR-RES ovarian 92.7% | T-47D breast 81.5% | MDA-MB-435 melanoma 102% | SW-620 colon 92.2% | MCF7 breast 85.5% | HCT-116 colon 97.5% | HCC-2998 colon 106% | KM12 colon 90.9%

O=C(Nc1ccccc1)Oc1ccccc1-c1ccccc1
inactive: RPMI-8226 leukemia 96.5% | OVCAR-8 ovarian 98.4% | OVCAR-5 ovarian 90.5% | OVCAR-4 ovarian 103% | SK-OV-3 ovarian 80.1% | IGROV1 ovarian 107% | OVCAR-3 ovarian 106% | HS 578T breast 93.3% | NCI/ADR-RES ovarian 99.9% | BT-549 breast 76.3% | MDA-MB-435 melanoma 99.9% | SW-620 colon 99.5% | MCF7 breast 95.5% | HCT-116 colon 77.6% | HCC-2998 colon 107% | KM12 colon 107%

COc1ccc(CNC(=O)COc2ccc(/C=N/Nc3nc4ccccc4s3)cc2)cc1
active: OVCAR-4 ovarian -37.5% | MDA-MB-435 melanoma 7.82% | KM12 colon 1.51%
inactive: RPMI-8226 leukemia 27.3% | OVCAR-8 ovarian 22.3% | OVCAR-5 ovarian 66.9% | IGROV1 ovarian 28.8% | OVCAR-3 ovarian 25.3% | HS 578T breast 13.3% | NCI/ADR-RES ovarian 23.3% | T-47D breast 14.7% | BT-549 breast 12.9% | SW-620 colon 38.6% | MCF7 breast 42.1% | HCT-116 colon 10.6% | HCC-2998 colon 53.5%

Cn1ncc2c(Nc3ccccc3Cl)nc(Cl)nc21
inactive: RPMI-8226 leukemia 62.1% | OVCAR-8 ovarian 113% | OVCAR-5 ovarian 96.4% | OVCAR-4 ovarian 96.3% | SK-OV-3 ovarian 104% | OVCAR-3 ovarian 164% | HS 578T breast 136% | NCI/ADR-RES ovarian 100% | T-47D breast 99.7% | MDA-MB-435 melanoma 113% | SW-620 colon 126% | MCF7 breast 104% | HCT-116 colon 99.4% | HCC-2998 colon 109% | KM12 colon 126%

CO[C@@H]1[C@H](N(C)C(=O)c2ccccc2)C[C@@H]2O[C@]1(C)n1c3ccccc3c3c4c(c5c6ccccc6n2c5c31)C(=O)NC4=O
active: IGROV1 ovarian 7.2%
inactive: RPMI-8226 leukemia 67.1% | OVCAR-8 ovarian 54% | OVCAR-5 ovarian 57% | OVCAR-3 ovarian 46.7% | HS 578T breast 20.5% | NCI/ADR-RES ovarian 42.9% | T-47D breast 40.5% | BT-549 breast 45% | MDA-MB-435 melanoma 45.9% | SW-620 colon 18.6% | MCF7 breast 42% | HCT-116 colon 25.8% | HCC-2998 colon 61.9% | KM12 colon 21.8%

CC(C)(C#N)N1CCN(c2ccccc2Cl)CC1
inactive: RPMI-8226 leukemia 105% | OVCAR-8 ovarian 93.9% | OVCAR-5 ovarian 97.2% | SK-OV-3 ovarian 103% | IGROV1 ovarian 106% | OVCAR-3 ovarian 101% | HS 578T breast 96.4% | NCI/ADR-RES ovarian 98.8% | T-47D breast 102% | BT-549 breast 98.1% | MDA-MB-435 melanoma 97.3% | MCF7 breast 106% | HCT-116 colon 98.4% | HCC-2998 colon 91.4% | KM12 colon 106%

CS(=O)(=O)OCCN(CCOS(C)(=O)=O)c1ccc(/C=N/Nc2ccc([N+](=O)[O-])cc2[N+](=O)[O-])cc1
inactive: RPMI-8226 leukemia 82.3% | OVCAR-8 ovarian 76.4% | OVCAR-5 ovarian 97.8% | OVCAR-4 ovarian 93.1% | SK-OV-3 ovarian 101% | IGROV1 ovarian 72% | OVCAR-3 ovarian 107% | NCI/ADR-RES ovarian 73% | T-47D breast 76% | BT-549 breast 99.3% | MDA-MB-435 melanoma 94.1% | SW-620 colon 73.4% | MCF7 breast 66.5% | HCT-116 colon 83.9% | HCC-2998 colon 80.2% | KM12 colon 99.6%

[O-][n+]1ccccc1CCN(O)CCc1cccc[n+]1[O-]
inactive: RPMI-8226 leukemia 102% | OVCAR-8 ovarian 101% | OVCAR-5 ovarian 97.7% | OVCAR-4 ovarian 107% | SK-OV-3 ovarian 101% | IGROV1 ovarian 106% | OVCAR-3 ovarian 106% | HS 578T breast 94.5% | NCI/ADR-RES ovarian 99.8% | T-47D breast 100% | MDA-MB-435 melanoma 105% | SW-620 colon 102% | MCF7 breast 102% | HCT-116 colon 94.7% | HCC-2998 colon 109% | KM12 colon 104%

C1=C2CNCC3=Cc4ccc5ccccc5c4OC23Oc2c1ccc1ccccc21
active: OVCAR-3 ovarian -19.1% | NCI/ADR-RES ovarian -21.4% | MDA-MB-435 melanoma -69.7% | SW-620 colon 8.75%
inactive: RPMI-8226 leukemia 70.5% | OVCAR-8 ovarian 53.9% | OVCAR-5 ovarian 70% | IGROV1 ovarian 39.9% | HS 578T breast 52.5% | T-47D breast 66.7% | BT-549 breast 79.9% | MCF7 breast 12% | HCT-116 colon 11.1% | KM12 colon 15.2%

COC(=O)C1NC(=S)N(c2ccc(Cl)cc2)C1/C=C/c1ccccc1 (centres undefined)
inactive: RPMI-8226 leukemia 95.8% | OVCAR-8 ovarian 101% | OVCAR-5 ovarian 99.8% | IGROV1 ovarian 106% | OVCAR-3 ovarian 101% | HS 578T breast 107% | NCI/ADR-RES ovarian 90% | T-47D breast 88.2% | BT-549 breast 93.8% | MDA-MB-435 melanoma 85.5% | SW-620 colon 108% | MCF7 breast 101% | HCT-116 colon 95.6% | HCC-2998 colon 93.2% | KM12 colon 96%

CCSc1ccc2c(c1)N(CCCN1CCN(C)CC1)c1ccccc1S2
inactive: RPMI-8226 leukemia 32.1% | OVCAR-8 ovarian 76.3% | OVCAR-5 ovarian 70% | OVCAR-4 ovarian 61.2% | SK-OV-3 ovarian 78.7% | OVCAR-3 ovarian 58.2% | HS 578T breast 61.4% | NCI/ADR-RES ovarian 60.8% | T-47D breast 47% | BT-549 breast 73.2% | SW-620 colon 45.5% | MCF7 breast 20.5% | HCT-116 colon 21.9% | HCC-2998 colon 13.4%
active: MDA-MB-435 melanoma -15.1% | KM12 colon 4.74%

O=c1[nH]c2c(s1)CCCC2CN1CCCCC1 (centres undefined)
inactive: RPMI-8226 leukemia 103% | OVCAR-8 ovarian 113% | OVCAR-5 ovarian 89.2% | SK-OV-3 ovarian 86.6% | IGROV1 ovarian 120% | OVCAR-3 ovarian 111% | HS 578T breast 105% | NCI/ADR-RES ovarian 99% | BT-549 breast 72.6% | MDA-MB-435 melanoma 107% | SW-620 colon 114% | MCF7 breast 96.3% | HCT-116 colon 76.8% | HCC-2998 colon 100% | KM12 colon 108%

Cn1/c(=N/NC(N)=S)ccc2ccccc21
inactive: RPMI-8226 leukemia 78.2% | OVCAR-8 ovarian 74.6% | OVCAR-5 ovarian 99% | SK-OV-3 ovarian 107% | IGROV1 ovarian 44.7% | OVCAR-3 ovarian 44.1% | HS 578T breast 103% | NCI/ADR-RES ovarian 77% | T-47D breast 52.9% | BT-549 breast 100% | MDA-MB-435 melanoma 99.8% | SW-620 colon 84.5% | MCF7 breast 37.4% | HCC-2998 colon 112% | KM12 colon 103%
active: HCT-116 colon 7.01%

COc1cc2nnn3c4ncccc4c(N=O)c3c2cc1OC
active: RPMI-8226 leukemia -11.8%
inactive: OVCAR-8 ovarian 14.3% | OVCAR-5 ovarian 102% | OVCAR-4 ovarian 50.3% | SK-OV-3 ovarian 104% | OVCAR-3 ovarian 120% | HS 578T breast 116% | NCI/ADR-RES ovarian 44.6% | MDA-MB-435 melanoma 90.5% | SW-620 colon 46.3% | MCF7 breast 21.4% | HCT-116 colon 28.9% | HCC-2998 colon 106% | KM12 colon 87%

O=C(O)CCCCCCCCCCCCCCC(=O)O
inactive: RPMI-8226 leukemia 93.8% | OVCAR-8 ovarian 97.2% | OVCAR-5 ovarian 109% | OVCAR-4 ovarian 120% | SK-OV-3 ovarian 102% | IGROV1 ovarian 100% | OVCAR-3 ovarian 101% | NCI/ADR-RES ovarian 103% | T-47D breast 110% | BT-549 breast 105% | MDA-MB-435 melanoma 109% | SW-620 colon 109% | MCF7 breast 97% | HCT-116 colon 107% | HCC-2998 colon 101% | KM12 colon 102%

O=C(Nc1ccc(F)cc1)c1c(NC(=O)C(F)(F)F)sc2c1CCCCC2
active: RPMI-8226 leukemia -36.8% | OVCAR-8 ovarian 8.06% | OVCAR-4 ovarian 4.42% | SK-OV-3 ovarian -16.8% | OVCAR-3 ovarian 4.39% | HS 578T breast -6.84% | NCI/ADR-RES ovarian 0.19% | BT-549 breast -2.41% | MDA-MB-435 melanoma 3.22% | MCF7 breast 3.61% | HCT-116 colon 1.79% | KM12 colon 2.08%
inactive: OVCAR-5 ovarian 22.7% | IGROV1 ovarian 18.1% | SW-620 colon 11.6% | HCC-2998 colon 10.1%

COc1ccc(OC)c(/C=C/[C@H]2O[C@@H](C)[C@H](O)[C@@H]2O)c1
inactive: RPMI-8226 leukemia 95.3% | OVCAR-8 ovarian 109% | OVCAR-5 ovarian 112% | IGROV1 ovarian 105% | OVCAR-3 ovarian 125% | HS 578T breast 111% | NCI/ADR-RES ovarian 108% | T-47D breast 96% | BT-549 breast 104% | MDA-MB-435 melanoma 100% | SW-620 colon 113% | MCF7 breast 101% | HCT-116 colon 101% | KM12 colon 112%
